Screening results deposited in PubChem by National Center for Advancing Translational Sciences (NCATS).
Shown are actives, neighbours in structure and some others; about 15% of the full set was active somewhere.
HCV inh: blocks hepatitis C virus | Huh7.5.1 HCVcc-Cre infection, luciferase reporter, 44 h | Potency, µM (top dose mostly 41.8 µM), inactives show at the highest dose activity change, negative = inhibition, most hits filed as inhibitors | 3.4% of 340,000 active | AID 651820; note: potency is the fitted concentration of half-maximal effect; % is set by controls: 0 for no effect and ±100 for the full control effect
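A cell-based infection assay in which seeded cells (1,000 per well) receive test compound after 4 h, are inoculated with HCVcc-Cre at approximately 0.5 moi, and are incubated 44 h before luminescence detection.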
Pf growth 48h: inhibits P. falciparum growth in the first generation, 48 h | 5.9% of 310,000 active | P. falciparum luciferase growth in erythrocytes, 48 h | Potency, µM (series often up to 28.7 µM), without a hit: at the top dose activity change, negative = inhibition, hits mostly inhibitors; note: potency is the fitted concentration of half-maximal effect; % is set by controls: 0 for no effect and ±100 for the full control effect
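Cell-based growth assay: transgenic P. falciparum expressing firefly luciferase, cultured in red cells within RPMI 1640 containing 0.5% w/v Albumax, 24 mM bicarbonate and gentamycin. A drop in luciferase activity indicates inhibition.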
SARS PLP yeast: SARS-CoV PLP inhibition in yeast | S. cerevisiae expressing SARS-CoV PLpro, growth rescue | 0.19% of 330,000 active | Potency, µM (series often up to 32.9 µM), inactives show at the highest dose activity, positive = growth rescue, most hits filed as activators; calls by dose curve; note: potency is the fitted concentration of half-maximal effect; 0% is about no effect; nearly all actives have a fitted effect of over 55% in size
HCMV inh: blocks human cytomegalovirus replication; HFF cells, HCMV-luciferase reporter, 72 h; hits give low values; activity change, negative = inhibition, % at 57.5 µM; 4.5% of 410,000 active; in the data active = activity change below about -60%; inconclusive = no clear call, values can overlap the other calls; inactive = above about -39%; note: % is set by controls: 0 for no effect and ±100 for the full control effect
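Screen run at 2 compound doses on HFFs infected with reporter HCMV, MOI 1 PFU/cell. Luciferase activity from cell lysates at 72 h post infection gave inhibition relative to buffer-only and Salinomycin wells.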
Pf growth 96h: P. falciparum growth inhibition at 96 hours. Potency, µM (series often up to 28.7 µM), without a hit: at the top dose activity change, negative = inhibition, actives largely listed as inhibitors. P. falciparum luciferase reporter growth, 96 h. 6.9% of 320,000 active; note: potency is the fitted concentration of half-maximal effect; % is set by controls: 0 for no effect and ±100 for the full control effect
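96 h incubation, 37 C, 5% CO2, of luciferase-reporter P. falciparum-infected RBCs (2% hematocrit, 0.05% parasitemia final) with test compounds; endpoint luminescence.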
Sm TGR block: S. mansoni TGR enzyme inhibition | Q962Y6 | purified TGR, DTNB reduction, TNB absorbance 405 nm | Potency, µM (doses to about 114 µM), for inactives: top-dose activity change, negative = inhibition, hits mostly inhibitors | 3% of 360,000 active | AID 485364; note: potency is the fitted concentration of half-maximal effect; % is set by controls: 0 for no effect and ±100 for the full control effect; nearly all actives have a fitted effect of over 60% in size
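Kinetic colorimetric format: TGR-catalysed, NADPH-driven DTNB reduction monitored via TNB absorbance. Enzyme dispensed at 20 nM; compound exposure 15 min at room temperature before reaction start.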
Starred values were filed as active, the others as inactive; ? = inconclusive; / = no result shown; [ ] = dose if it differs, or a comment. Unless noted, calls come from the whole dose curve; as a rule, active = well fitted curve in the direction sought with a large enough effect; inconclusive = small, poorly fitted or top-dose-only effect, or another doubt; inactive = no such curve, though single readings can be large; an effect the other way counts as inactive or inconclusive.

SMILES | HCV inh | Pf growth 48h | SARS PLP yeast | HCMV inh | Pf growth 96h | Sm TGR block
Cc1ccc(-n2cc(CNC(C)Cc3cnccn3)c(-c3cccc(C)c3)n2)cc1 (centres undefined) | -11% | 3.3µM* | 0% | -35 | 21% | 5%
CC1(C)CC(=O)C2=C(C1)OC(N)=C(C#N)C21C(=O)N(CN2CCOCC2)c2ccccc21 (centres undefined) | 18% | -4% | -3% | 12 | -24% | 3%
C=CCNc1nc(Cl)nc(NCc2ccco2)n1 | -12% | ? | -5% | 42 | 9.3µM* | -24%
O=c1c2ccccc2c(C=Nc2ccc(Cl)cn2)c(O)n1-c1cc(Cl)ccc1N1CCOCC1 | 31% | 6% | -1% | ? | ? | -34%
Cc1c(NC(=O)C(C)OC(=O)COc2ccc(C#N)cc2)c(=O)n(-c2ccccc2)n1C (centres undefined) | -4% | 11% | -2% | -15 | 20% | 1%
CCn1cc(CN2CCN(CCc3ccccc3)C(CCO)C2)c(C)n1 (centres undefined) | 9% | 8% | 0% | 33 | 19% | -1%
CCCSc1nc2cc(OC)c(OC)cc2c(=N)n1CCCN1CCOCC1 | 11µM* | 12µM* | -1% | -25 | 4.7µM* | -8%
CC(C)(C)NC(=O)C(c1ccc(O)cc1)N(Cc1ccccc1)C(=O)CCC(=O)Nc1nccs1 (centres undefined) | 26% | -3% | -1% | -20 | -6% | 6%
O=C1NC(c2ccccc2)N=C2Oc3ccccc3C=C12 (centres undefined) | -4% | / | / | 6 | / | /
CCCOC(=O)c1ccc(Oc2c(-c3ccc(OC)cc3O)n[nH]c2C)cc1 | ? | ? | -43% | 31 | ? | 1%
COc1cccc(OC)c1C(=O)Nc1ccc2c(c1)OCCO2 | 12% | 21% | 8% | -79* | 15% | 2%
Clc1ccccc1N/N=C/c1ccc2c(c1)OCO2 | -6% | 200% | -99% | -12 | 405% | 0%
COc1ccc(Br)cc1/C=C/C(=O)c1ccc(NC(C)=O)cc1 | ? | -85% | -58% | -98* | 288% | -4%
CCc1ccc(NC(=O)c2cnn3ccccc23)cc1 | 1% | / | -6% | -31 | 1.2µM* | -6%
CC(CCc1ccccc1)N1CCN(Cc2ccccc2)CC1 (centres undefined) | 3% | 26% | -3% | -16 | 12µM* | 2%
COCC(C)NCc1cccc2ccccc12 (centres undefined) | -23% | 17% | -1% | -3 | 4.7µM* | 22%
COC(=O)CNC(=O)c1cn(-c2ccc(C)c(C)c2)c(=O)c2ccccc12 | -4% | ? | 0% | -6 | 32% | 6%
N#Cc1c(-c2ccccc2)cc(C2CC2)nc1N | ? | -28% | -6% | -6 | / | 7%
O=C(c1cc2sccc2n1Cc1ccccc1)N1CCN(c2nc3ccccc3s2)CC1 | 4.5µM* | ? | -16% | ? | ? | -11%
Cc1noc(C)c1CSCC(=O)Nc1ccccc1N1CCCC1 | -26% | / | / | -37 | / | /
COc1cc(CNCC2CCCO2)ccc1OCC(N)=O (centres undefined) | 10% | 14% | -1% | 12 | ? | /
O=C(NCC1CC1)C1=COC2=NC(=O)N(Cc3cccc(Cl)c3)CCN12 | / | / | / | -7 | / | /
O=C(Nc1cccc(S(=O)(=O)N2CCCC2)c1)c1ccc2c(c1)OCO2 | -7% | 18% | 3% | 18 | 6% | -9%
C=CC[C@@H](Cc1ccc(F)cc1)C(=O)OC[C@@H]1CCCN1C(=O)[C@@H](CC=C)CC(=O)NCCO | -5% | / | 2% | -25 | / | /
CC(C)CC(NC(=O)/C(=C/c1ccco1)NC(=O)c1ccc(Br)o1)C(=O)O (centres undefined) | 4% | -7% | 1% | 68 | 8% | 45µM*
SMILES | HCV inh | Pf growth 48h | SARS PLP yeast | HCMV inh | Pf growth 96h | Sm TGR block
N#Cc1c(-c2ccco2)cc(-c2cccnc2)nc1N | 11µM* | 13% | -11% | 62 | 3% | 11µM*
COc1ccc(C(C)=O)cc1CSc1nnc(C)s1 | -1% | 22% | 2% | 5 | 36% | 45µM*
Cc1cnc(CNC(=O)CC2C(=O)NCCN2Cc2ccccc2C(F)(F)F)cn1 (centres undefined) | 30% | -1% | 10% | -18 | ? | 11µM*
COc1cc(N(C)C)ccc1[C@]1(O)C(=O)N(C)c2ccc(Br)cc21 | / | / | / | -9 | / | /
Cc1ccc(NC(=O)c2ccc(F)c(S(=O)(=O)N3CCc4ccccc4C3)c2)cc1F | / | / | / | -68* | / | 10%
O=C(CCl)N1c2ccccc2OCC1c1ccccc1 (centres undefined) | 10% | ? | -85% | -62* | ? | 3.2µM*
O=Cc1cn(Cc2ccc(Br)cc2)c2ccccc12 | 1% | 7% | -4% | -10 | 20% | 20%
CCOCCC(=O)Nc1ccc2c(c1)c(=O)n(C)n2CC=C(C)C | / | / | / | 1 | / | /
Cc1cc(C)c(/C=C/c2onc(C)c2S(=O)(=O)N2CCC(C(=O)N(C)Cc3ccccc3)CC2)c(C)c1 | / | / | / | 68 | / | 1%
O=C(NCC1(N2CCCCC2)CCCCC1)c1cccc(S(=O)(=O)Nc2ccc(F)cc2)c1 | -4% | 8.3µM* | -6% | 1 | ? | -19%
Cc1nc(-c2ccc(NC(=O)/C=C\C(=O)O)cc2)cs1 | -1% | 50% | -1% | -81* | 12% | -23%
Cc1ccnc(NC(=O)/C=C/c2ccccc2[N+](=O)[O-])c1 | / | 39% | -1% | 116 | -27% | 3%
COc1ccc(Cc2nnc(SCC(=O)c3ccc(OC)cc3)o2)cc1 | ? | -11% | -7% | -34 | / | 2%
CSc1ccccc1C(=O)NC(C)c1ccc(-n2ccnc2)cc1 (centres undefined) | -5% | 10% | 4% | -12 | ? | 5.6µM*
NC1=NC[C@H](Cc2ccccc2)N1CCCCC1CCCCC1 | -3%[8.37 µM] | ? | -5% | -31 | 12µM* | 10%
